# PfM18AAP inh – PfM18AAP inhibitors, malaria aminopeptidase, primary screen, biochemical, QFRET, recombinant enzyme; M18 aspartyl aminopeptidase (Plasmodium falciparum 3D7); H-Glu-NHMec fluorogenic cleavage; inhibition, % at 7.35 µM; 290,000 tested, 1.2% active; AID 1822, 2009;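 active = inhibition above the campaign mean inhibition over all tested compounds plus 3 SD, cut at about 28% in these data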
# ALR H2O2 inh – inhibitors of human ALR sulfhydryl oxidase, primary screen, biochemical, H2O2 detection, HRP-luminol luminescence, single point. FAD-linked sulfhydryl oxidase ALR (Homo sapiens), P55789. purified ALR, DTT oxidation. inhibition, % (no concentration beside the values). 290,000 tested, 3.8% active. AID 485317, 2010;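 active = mean replicate inhibition above about 79%, with every replicate also reaching it, limit read from the data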
# Target sequence (P55789 whole entry, looked up): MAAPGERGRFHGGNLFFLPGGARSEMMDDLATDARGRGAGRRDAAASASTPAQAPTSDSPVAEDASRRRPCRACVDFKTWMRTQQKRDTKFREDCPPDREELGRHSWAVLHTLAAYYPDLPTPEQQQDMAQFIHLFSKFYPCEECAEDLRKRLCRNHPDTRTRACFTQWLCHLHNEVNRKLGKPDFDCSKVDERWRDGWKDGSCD
# Cardio protect – cardioprotection against H2O2-induced cell death, primary screen, uHTS, H9c2 cells, ATPLite luminescence. H9c2 cardiomyocytes, H2O2 injury protection, 2 h. protection from H2O2 cell death, % at 20 µM. 360,000 tested, 0.63% active. AID 588492, 2011;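 active = compounds giving at least 50% protection of heart cells from peroxide-induced death in the single-dose screen, raw or plate-pattern-corrected value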
# PHOSPHO1 inh – PubChem AID 1565 | recombinant PHOSPHO1, absorbance phosphatase assay | 290,000 tested, 1.1% active | Phosphoethanolamine/phosphocholine phosphatase (Homo sapiens), Q8TCT1 | inhibition, % at 13.3 µM; in the data active = inhibition above about 60%
# Target sequence (Q8TCT1 whole entry, looked up): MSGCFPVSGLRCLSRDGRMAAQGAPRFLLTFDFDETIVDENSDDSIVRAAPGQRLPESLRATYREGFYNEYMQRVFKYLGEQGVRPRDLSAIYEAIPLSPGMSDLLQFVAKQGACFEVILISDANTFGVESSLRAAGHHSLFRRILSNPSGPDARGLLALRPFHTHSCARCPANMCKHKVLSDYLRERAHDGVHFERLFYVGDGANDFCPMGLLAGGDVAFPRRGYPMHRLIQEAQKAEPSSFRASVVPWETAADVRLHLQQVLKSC
# PfG6PD inh – PfG6PD enzyme inhibitors, primary screen, biochemical, fluorescence intensity, uHTS | glucose-6-phosphate dehydrogenase-6-phosphogluconolactonase (Plasmodium falciparum 3D7) | AID 504690, 2011 | PfGluPho enzyme, NADPH resazurin-diaphorase fluorescence | inhibition, % at 20 µM | 350,000 tested, 0.78% active;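 active = inhibition reaching at least a set limit at 20 µM in the primary screen, cut at about 59% in these data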
# Numbers stand for hits; n = inactive; x = no result shown. Hits are enriched below; roughly 5.6% of the tested compounds scored in any of these assays.
SMILES,PfM18AAP inh,ALR H2O2 inh,Cardio protect,PHOSPHO1 inh,PfG6PD inh
Cc1n[nH]c(C)c1SCC(=O)Nc1ccc(F)cc1,n,n,n,n,n
Cc1cc[n+](-c2[nH]c(=O)sc2/C=N/N=C(\[O-])c2ccccc2)cc1C,n,x,n,n,n
CCN1CCN(C(=O)c2ccc3c(c2)N(Cc2ccc(C)cc2)CCS3)CC1,n,99,n,n,n
Cc1ccccc1S(=O)(=O)N(CC(O)CN1CCCCC1)c1ccccc1 (stereo unspecified),n,n,n,n,n
Cc1ccc(SCCn2nc(C(=O)O)c3ccccc3c2=O)cc1,n,n,n,n,n
COc1cccc(/C=C/C(=O)Nc2ccccc2N2CCOCC2)c1,n,n,n,n,n
COCCNC(=O)C1(C)CCCN(Cc2ccc(-c3ccccc3)o2)C1 (stereo unspecified),x,x,n,x,x
Cc1onc(C(=O)Nc2cccnc2Cl)c1[N+](=O)[O-],n,n,n,n,n
CC1(C)N=C(N)NC(=NCCCOc2ccc([N+](=O)[O-])cc2)N1,x,x,n,x,x
NC(=O)C1=C[C@H](c2ccc3c(c2)OCO3)C[C@H](OCc2ccc(CO)cc2)O1,n,n,n,n,n
O=C(Nc1nc(-c2ccccn2)cs1)c1cccc(-n2cnnn2)c1,n,n,67.8,n,n
Cc1nn2c(=O)[nH]cnc2c1Cl,x,x,n,x,n
O=S(=O)(O)c1cccc2cccc(Nc3ccccc3)c12,x,99,n,x,n
COc1cc(/C=N\NC(=O)C2CC3C=CC2C3)ccc1O (stereo unspecified),n,100,n,n,n
COc1ccc(NC(=O)CSCc2cc(=O)n3nc(C4CC4)sc3n2)cc1,n,n,n,n,n
COc1cccc(/C=C2/SC(=O)N(CC(=O)N3CCc4ccccc4C3)C2=O)c1OCC(=O)O,n,98.3,n,n,n
CCCCCc1c2c(cc(O)c1C(=O)O)OC(=O)c1c(cc(OC)cc1C(=O)CCCC)O2,n,98,n,n,n
Cc1ccc(OCCCCN2CCc3ccccc3C2)cc1,n,n,n,n,n
CCC(CC)c1nnc(NC(=O)c2c(-c3ccccc3)noc2C)s1,n,77.8,n,n,n
O=C(NC(Cc1ccccc1)C(=O)O)/C(=C/c1ccc([N+](=O)[O-])cc1)NC(=O)c1ccccc1 (stereo unspecified),n,96,n,n,n
O=C(/C=C/c1ccc(Cl)c([N+](=O)[O-])c1)Nc1cccnc1,n,x,50,n,n
Clc1ccc(/C=N/Nc2ncnc3nc[nH]c23)cc1,n,93.1,n,n,n
Cc1ccccc1NC(=O)c1ccccc1N(C)S(=O)(=O)c1ccccc1,x,n,n,x,n
O=c1cc(-c2ccc([N+](=O)[O-])cc2)c2ccc(O)cc2o1,n,n,60.5,n,n
O=C(O)c1c(-c2ccccc2)cnc2ccccc12,x,x,n,x,n
SMILES,PfM18AAP inh,ALR H2O2 inh,Cardio protect,PHOSPHO1 inh,PfG6PD inh
COc1cc(C2C(C#N)=C(N)Oc3c2oc(CO)cc3=O)ccc1OC(C)C (stereo unspecified),n,85,n,n,n
CC(=O)N1Cc2cc([N+](=O)[O-])ccc2Oc2ccccc21,n,n,n,n,n
COC(=O)c1sc(N2C(=O)C(=O)/C(=C(/O)c3ccccc3)C2c2ccco2)nc1C (stereo unspecified),n,90,n,n,n
Cc1cc(N2CCOCC2)nc2ccc(NC(=S)NC(C)C)cc12,n,93,n,n,n
CCOC(=O)[C@H]1[C@H]2COc3ccc(OC)cc3[C@@H]2N2C(=O)c3cc(OC)ccc3NC(=O)[C@@]12C,x,x,n,x,n
Cc1occc1C(=O)N/N=C/C1=C(N2CCOCC2)C(=C/c2ccc(Cl)cc2Cl)/CC1,x,x,n,x,n
CC1=NN(C2=NS(=O)(=O)c3ccccc32)C(C)(O)C1 (stereo unspecified),31,n,n,n,n
CC1=CC(C)(C)NC(=S)N1C(C)c1ccccc1 (stereo unspecified),n,n,n,n,n
O=S(=O)(c1cccc(-c2n[nH]c(=S)n2-c2ccccc2Cl)c1)N1CCOCC1,x,98.9,n,x,n
Cc1ccc(N2C(=O)N3[C@H](c4ccc(F)cc4)[C@@H]4C(=O)N(C5CCCCC5)C(=O)[C@@H]4[C@]3(C)C2=O)cc1,n,n,n,n,n
COc1ccc(NC(=O)CSc2nc(=O)n(CCN3CCOCC3)c3c2CCC3)cc1,x,98,n,x,n
Cc1nc(NCc2ccco2)c2c(C)c(C)sc2n1,n,97.4,n,n,n
Cc1cc(Cl)ccc1OCCCC(=O)NO,n,99,n,n,n
OC1CCN(C(=S)Nc2ccc(Nc3ccccc3)cc2)CC1,n,99.1,n,n,n
Cc1ccc(N(CC(=O)Nc2ccccc2C(=O)NCc2ccco2)S(=O)(=O)c2ccccc2)cc1C,n,96,n,n,n
COc1ccc(-c2cc(CNc3nc4cc(-c5ccccc5C)sc4c(=O)n3C)on2)cc1,x,x,n,x,x
CCOc1ccccc1Nc1nc(-c2sc(NC(=O)c3ccccc3)nc2C)cs1,n,n,x,87.7,x
Cc1ccc(NC(=O)CSCc2cc(=O)n3ccsc3n2)c(C)c1,n,n,n,n,n
CC1(C(=O)NS(=O)(=O)c2cccc(Cl)c2)CCN1C(=O)CC1CC1 (stereo unspecified),x,x,n,x,x
CCCN(c1ccccc1F)S(=O)(=O)c1c[nH]c(C(=O)OC)c1,n,n,n,70.0,n
Cc1ccc(O)c(CNc2cnc3ccccc3c2)c1,n,97.7,n,n,n
CCS(=O)(=O)N1CCC(c2nc3ccccc3[nH]2)CC1,n,n,n,n,n
O=c1[nH]c2cc3c(cc2cc1CN(Cc1nnnn1CC1CCCO1)C1CCCC1)OCO3 (stereo unspecified),n,n,n,n,n
CCN(CCNC(=O)C1CCN(S(=O)(=O)CC)CC1)c1ccccc1,n,99,n,n,n
COc1ccc(NC(=O)c2cc(-c3ccc(OC)c(OC)c3)nc3ccccc23)c(OC)c1,n,n,66.2,n,n
SMILES,PfM18AAP inh,ALR H2O2 inh,Cardio protect,PHOSPHO1 inh,PfG6PD inh
COc1ccc(-n2nnnc2SCC(=O)Nc2cccc(NC(C)=O)c2)cc1OC,n,99.3,n,n,n
O=C(O)CC/C(=N\Nc1ccc(S(=O)(=O)N2CCCC2)cc1[N+](=O)[O-])c1cccs1,n,x,n,n,n
O=C(CC1SC(N2CCCCC2)=NC1=O)Nc1cccc(C(=O)N2CCCC(C(F)(F)F)C2)c1 (stereo unspecified),x,x,n,x,n
O=c1c2c([N+](=O)[O-])cc([N+](=O)[O-])cc2sn1-c1ccc(Br)cc1,n,n,n,89,121
COc1ccc(C=NCCc2ccc(OC)c(OC)c2)cc1OC,x,x,n,x,n
CCc1nnc(NC(=O)CSc2ccc(-c3nc4ccccc4[nH]3)cn2)s1,n,n,n,n,n
CCOc1ccc2[nH]c(=O)c(CN(Cc3nnnn3Cc3ccco3)C3CCCCC3)cc2c1,n,n,59,n,n
CC(C)(C)c1csc(NC(=O)CSc2nc3ccccc3c(=O)[nH]2)n1,n,94.1,n,n,n
COc1cc(/C=N/NC(=O)/C(=C\c2ccc([N+](=O)[O-])cc2)NC(=O)c2ccccc2)cc(OC)c1O,29,n,n,n,n
CCCc1cc(=O)[nH]c(SCc2csc(-c3ccccc3)n2)n1,n,99,n,n,n
O=C(O)CCn1cc(/C=C2/NC(=S)N(c3ccccc3)C2=O)c(-c2ccccc2)n1,n,97,n,n,n

# Screening data deposited in PubChem BioAssay by several laboratories.
